Among the data in PubChem BioAssay AID720706 (Broad Institute, 2013) are GFP signal change (wild-type ribosome), OD600 change and RFP signal change values, retold here.

Each structure is given as a SMILES string. Several values for one entry are separate records, joined by “and”; a condition that tells them apart may be missing. Equal entries are not always repeated. Screen size: about 350,000 compounds; about 5,500 (1.6%) were called active.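 Rule for the calls: active = significant combined selectivity score with lowered wild-type GFP, culture density cut under 30%, mutant RFP and density less affected; inactive = any of these conditions unmet.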 Shown is part of a subset that was picked to be rich in actives.

The experiment can be described thus: reduced GFP signal of wild-type E. coli, primary screen, bacterial rRNA inhibitor project, GFP/RFP fluorescence, OD600, single point (AID 720706). The note with it: E. coli WT GFP vs humanized-ribosome RFP mutants, 24 h; GFP signal change (wild-type ribosome): stronger effect = lower value, DMSO median 0, no signal -100; OD600 change: measured here: OD600 growth, DMSO median 0, no signal -100; RFP signal change: measured here: RFP humanized mutant strains, DMSO median 0, no signal -100, concentration not given here.
In the case of `Cc1cc(C)n2nc(SCC(=O)NC(=O)NCc3ccco3)nc2n1`, the GFP signal change (wild-type ribosome) is 24.5% (inactive), the OD600 change was determined as 11.7% and the RFP signal change was found to be -0.644%.

Take `CN1C[C@@H]2[C@H](c3ccccc31)[C@@H](CO)N2C(=O)Nc1ccccc1`: the GFP signal change (wild-type ribosome) is -1.61% (inactive), the OD600 change amounted to -4.19% and the RFP signal change was -0.289%.

For `CCC(=O)N(C)C[C@H]1Oc2cc(/C=C/c3ccccc3)ccc2S(=O)(=O)N([C@H](C)CO)C[C@@H]1C`, the GFP signal change (wild-type ribosome) is -13.8% (inactive), the OD600 change was -24.1% and the RFP signal change is 1.56%.

As to `COc1ccccc1-c1cnc2c(c1)C(=O)N([C@@H](C)CO)C[C@H](C)[C@@H](CN(C)C(C)=O)O2`, the GFP signal change (wild-type ribosome) was 3.59% (inactive), the OD600 change was 4.33% and the RFP signal change was -1.79%.

On to `C[C@@H](NC(=O)C[C@@H]1CC[C@H](NC(=O)Cc2ccccn2)[C@H](CO)O1)c1ccccc1`, for which the GFP signal change (wild-type ribosome) is 1.1% (inactive), the OD600 change worked out at -1.33% and the RFP signal change was 0.264%.

`CNC(=O)C[C@H]1CC[C@H]2[C@H](COc3ccc(NC(=O)Nc4ccc(F)cc4)cc3C(=O)N2C)O1`: the GFP signal change (wild-type ribosome) was 1.92% (inactive), the OD600 change was 1.94% and the RFP signal change is -3.24%.

As for `Cc1cc(C(=O)COc2ccccc2Cl)c(C)n1C1CC1`, the GFP signal change (wild-type ribosome) was -19.2% (inactive), the OD600 change is -34.3% and the RFP signal change was 0.284%.

For the compound `CN1C(CC(=O)Nc2ccc(Br)cc2)c2ccccc2CC1(C)C` (centres undefined), the GFP signal change (wild-type ribosome) was -26.3% (active), the OD600 change was -20.9% and the RFP signal change was -0.455%.

Consider `CCOC(=O)c1sc(/N=C/C2=C(O)CC(C)(C)CC2=O)c(C(=O)OCC)c1C`, for which the GFP signal change (wild-type ribosome) is -22.9% (active), the OD600 change was -5.5% and the RFP signal change was -2.5%.

As for `COc1cccc(-c2cn(CC[C@H]3CC[C@H](NC(=O)CN(C)C)[C@H](CO)O3)nn2)c1`, the GFP signal change (wild-type ribosome) is -0.8% (inactive), the OD600 change came to -2.58% and the RFP signal change was -0.651%.

Regarding `O=C(CCc1c[nH]c2ccccc12)NCCOc1ccccc1`, the GFP signal change (wild-type ribosome) was 7.54% (inactive), the OD600 change was 3.6% and the RFP signal change was 0.609%.

For the compound `C[C@@H]1CN([C@H](C)CO)C(=O)c2cc(-c3ccc(F)cc3)cnc2O[C@@H]1CN(C)Cc1ccc(C(=O)O)cc1`, the GFP signal change (wild-type ribosome) was -4.64% (inactive), the OD600 change turned out to be 1.8% and the RFP signal change was -8.48%.

As for `Cc1ccc(S(=O)(=O)N(C)C[C@@H]2OCCCC[C@@H](C)Oc3ccc(NC(=O)C4CCCCC4)cc3C(=O)N([C@H](C)CO)C[C@H]2C)cc1`, the GFP signal change (wild-type ribosome) is -2.75% (inactive), the OD600 change is -2.24% and the RFP signal change is 1.84%.

With `COc1ccc(CN(C)C[C@@H]2Oc3ccc(NC(=O)NC(C)C)cc3C(=O)N([C@@H](C)CO)C[C@H]2C)cc1`, the GFP signal change (wild-type ribosome) is 1.14% (inactive), the OD600 change is 10.5% and the RFP signal change was -0.455%.

Turning to `C[C@H](CO)N1C[C@H](C)[C@H](CN(C)CC2CCCCC2)Oc2ccc(NC(=O)CCCCCC(=O)Nc3ccccc3N)cc2C1=O`, the GFP signal change (wild-type ribosome) is 3.67% (inactive), the OD600 change was 1.29% and the RFP signal change came out at 2.33%.

Consider `COCCn1c(=O)[nH]c(=O)c2cc(C(=O)c3cc(OC)ccc3O)cnc21`, for which the GFP signal change (wild-type ribosome) is -0.725% (inactive), the OD600 change is -0.37% and the RFP signal change is 12.8%.

As for `Clc1ccc(C[n+]2cc(-c3ccc(Cl)cc3)n3c2CCC3)cc1`, the GFP signal change (wild-type ribosome) is -41.8% (inactive), the OD600 change was -50.2% and the RFP signal change was -12.3%.

Consider `O=C(CCN1CCCCC1)NCC[C@@H]1CC[C@H](NS(=O)(=O)c2cccc(Cl)c2)[C@H](CO)O1`, for which the GFP signal change (wild-type ribosome) was 3.52% (inactive), the OD600 change was 6.73% and the RFP signal change was 1.99%.

For `Cc1n[nH]c(C)c1S(=O)(=O)N1CCCC(C(=O)Nc2ccc(Br)cc2)C1` (centres undefined), the GFP signal change (wild-type ribosome) is -18.5% (active), the OD600 change was -8.94% and the RFP signal change is 2.17%.

In the case of `Cc1ccc(-n2c(C)cc(C(=O)CN3C(=O)C(=O)N(C4CCCC4)C3=O)c2C)cc1`, the GFP signal change (wild-type ribosome) was -12.3% (inactive), the OD600 change was determined as -20.5% and the RFP signal change is 24%.

For `COc1ccccc1C1CCN(C(=S)Nc2ccc(Br)cc2)CC1`, the GFP signal change (wild-type ribosome) is -36.8% (active), the OD600 change was -23.8% and the RFP signal change was -10.2%.

In the case of `O=C(NCC[C@H]1CC[C@@H](NC(=O)c2cnccn2)[C@H](CO)O1)Nc1ccc(Cl)cc1`, the GFP signal change (wild-type ribosome) was -40.4% (inactive), the OD600 change came to -66.2% and the RFP signal change is 9.29%.

In the case of `Cc1noc(C)c1NC(=O)N(C)C[C@@H]1Oc2ccc(NC(=O)Nc3ccc(F)cc3)cc2C(=O)N([C@H](C)CO)C[C@@H]1C`, the GFP signal change (wild-type ribosome) was 1.48% (inactive), the OD600 change was 1.88% and the RFP signal change was -0.103%.

Turning to `COC(=O)c1c(C(=O)OC)c2n(c1C)CCS2`, the GFP signal change (wild-type ribosome) is -22.3% (active), the OD600 change was -9.31% and the RFP signal change is -5.79%.

Consider `O=C(NN=Cc1ccccc1O)NN=Cc1ccccc1O`, for which the GFP signal change (wild-type ribosome) is -15.2% (inactive), the OD600 change is -34.3% and the RFP signal change came to -9.61%.

Take `CC1CCCCC12NC(=O)N(CC(=O)OCC(=O)NCc1ccc(F)cc1)C2=O` (centres undefined): the GFP signal change (wild-type ribosome) is -2.84% (inactive), the OD600 change was -0.669% and the RFP signal change is -1.07%.

Turning to `O=c1[nH]n2c(-c3ccccc3)nc(O)c2c2ccccc12`, the GFP signal change (wild-type ribosome) is -31.6% (active), the OD600 change was -7.74% and the RFP signal change is 0.585%.

In the case of `COc1ccc2c3c([nH]c2c1)[C@H](CO)N(C(=O)CN1CCOCC1)CC31CN(C(C)=O)C1`, the GFP signal change (wild-type ribosome) was 3.07% (inactive), the OD600 change amounted to 2.55% and the RFP signal change is 0.589%.

With `O=C(Nc1ccc(Br)cn1)c1ccc([N+](=O)[O-])o1`, the GFP signal change (wild-type ribosome) was -3.84% (inactive), the OD600 change was -3.66% and the RFP signal change stood at -3.37%.

Regarding `COc1cccc(S(=O)(=O)N2[C@@H]3CNC[C@H]2C3c2ccc(-c3ccccc3OC)cc2)c1` (some centres undefined), the GFP signal change (wild-type ribosome) is -57.9% (inactive) and 6.81% (inactive); the OD600 change was -76.9% and 4.62%; the RFP signal change is -12.3% and 0.158%.

Take `C[C@@H]1CC=CC[C@@H](c2ccccc2)NC(=O)[C@@H](Cc2ccccc2)N(C)C(=O)c2ccccc2O1` (mixture of isomers): the GFP signal change (wild-type ribosome) was -3.7% (inactive), the OD600 change was -8.18% and the RFP signal change stood at -0.954%.

For `Cc1ccccc1NC(=O)CCOc1ccccc1`, the GFP signal change (wild-type ribosome) is 6.54% (inactive), the OD600 change is -4.25% and the RFP signal change stood at 2.04%.

Regarding `O=C(NNC(=S)NC1CC2CCC1C2)c1ccc(Cl)cc1` (centres undefined), the GFP signal change (wild-type ribosome) is -24.6% (active), the OD600 change was -6.95% and the RFP signal change was -4.4%.
